In PubChem BioAssay (NCI) one finds growth inhibition data, which are given here for 20 compounds.

Assay [1] in a line: NCI Yeast Anticancer Drug Screen. Data for the rad50 strain (AID 155).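 Also: 0% = growth of vehicle-only cultures of the same strain.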 The settings on record: S. cerevisiae rad50 strain growth inhibition; at 50.0 µM; active compounds read high. The procedure, abridged: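 Genetically altered yeast (DNA repair pathway); compound treatment; growth inhibition vs vehicle ctrl.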
Assay [2] can be described thus: NCI Yeast Anticancer Drug Screen. Data for the mec2-1 strain (AID 157). The settings on record: S. cerevisiae mec2-1 strain, at 50.0 µM, active compounds read high. An outline of the steps:
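mec2-1 yeast strain, carrying an alteration in DNA damage repair or cell cycle control, was exposed to compounds; growth inhibition was measured relative to vehicle-treated controls.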

A short description of assay [3]: NCI Yeast Anticancer Drug Screen. Data for the sgs1 mgt1 strain (AID 161).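 Also: 0% = growth of cultures given vehicle only.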 The settings on record: S. cerevisiae sgs1 mgt1 strain, at 50.0 µM, active compounds read high. The procedure, abridged:
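Growth of a repair-deficient yeast mutant was monitored after compound treatment and expressed as inhibition relative to vehicle-treated cultures.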

Assay [4] is described as follows: NCI Yeast Anticancer Drug Screen. Data for the cln2 rad14 strain (AID 165).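 Also: 0% = growth equal to vehicle treated cultures.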 The settings on record: S. cerevisiae cln2 rad14 strain, at 50.0 µM, active compounds read high. The procedure, abridged:
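Yeast carrying cln2 and rad14 alterations (cell cycle control and DNA damage repair) were exposed to compounds. Growth inhibition was measured against vehicle-treated controls.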

Assay [5] can be described thus: NCI Yeast Anticancer Drug Screen. Data for the bub3 strain (AID 167). The settings on record: S. cerevisiae bub3 mutant strain, at 50.0 µM, active compounds read high. The procedure, abridged:
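Yeast carrying a defined mutation is treated with each compound, and growth is compared with that of vehicle-exposed cells to give inhibition.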

A short description of assay [6]: NCI Yeast Anticancer Drug Screen. Data for the mlh1 rad18 strain (AID 175). The settings on record: S. cerevisiae mlh1 rad18 strain growth inhibition; at 50.0 µM; active compounds read high. The procedure, abridged: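 Growth inhibition of the yeast strain was measured after compound exposure and expressed relative to vehicle-treated controls. The strain carries defined defects in DNA damage repair.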

About 79,000 compounds went through this panel and 15% of them were active in at least one assay; those are over-represented in the sample as a whole. Unmarked numbers belong to inactive results. Active and inactive are the calls of the source. Rule as the data show it: active = growth inhibition above about 70%; inactive = the rest.

Consider `CCCCC(=O)[O-].N.N.N.N.N.[Co+3].[O-][Cl+3]([O-])([O-])[O-]`, for which the growth inhibition in assay [1] is -19.9%; in assay [2] it was 19.4%; in assay [3], -18.4%; in assay [4] it was 21.4%; in assay [5] it was -0.3%; in assay [6], -16%.

Turning to `Cc1ccc(OP(=O)(Oc2ccc(C)cc2)Oc2ccc(C)cc2)cc1.Cc1ccc(OP(=O)(Oc2ccc(C)cc2)Oc2ccc(C)cc2)cc1.[Cl][Ni][Cl]`, the growth inhibition is 23.5% in assay [1]; 35.8% in assay [2]; 29.4% in assay [3]; 4.2% in assay [4]; 38.4% in assay [5]; 59.3% in assay [6].

On to `CCC1CC[Si](C)(C)CC12C(=O)NC(=O)NC2=O` (stereo not given), for which the growth inhibition was 0.85% in assay [1]; -2.25% in assay [2]; 11.5% in assay [3]; 1.65% in assay [4]; 12.9% in assay [5]; -0.55% in assay [6].

On to `COc1ccc(NC2=C(C)C(=O)C3=C(C2=O)[C@H](COC(N)=O)[C@]2(OC)[C@@H]4N[C@@H]4CN32)cc1`, for which the growth inhibition in assay [1] is 81.7% (active); in assay [2] it was 79.7% (active); in assay [3], 74.8% (active); in assay [4] it was 71.6% (active); in assay [5], 69.4%; in assay [6], 73.7% (active).

As for `CNN(C)P(=O)(Oc1ccccc1)N(C)NC`, the growth inhibition was 5.5% in assay [1]; -7.3% in assay [2]; -9.15% in assay [3]; 7.9% in assay [4]; -2.1% in assay [5]; -5.15% in assay [6].

For the compound `C[N+](C)(Cc1ccc([N+](=O)[O-])cc1)c1ccc(N(CCCl)CCCl)cc1`, the growth inhibition in assay [1] is -4%; in assay [2], -24.3%; in assay [3], -33%; in assay [4] it was -15.4%; in assay [5], -21.8%; in assay [6], 10.8%.

In the case of `O=C(O)c1c(Cl)n(Cc2cc(Cl)ccc2Cl)c2ccccc12`, the growth inhibition in assay [1] was 4.5%; in assay [2], 14.3%; in assay [3] it was 19.9%; in assay [4], 19.9%; in assay [5], 11.3%; in assay [6] it was 22.2%.

Take `O=c1n(CC2CO2)c2ccccc2n1CC1CS1` (stereo not given): the growth inhibition was -7.4% in assay [1]; -36% in assay [2]; 7% in assay [3]; -12.8% in assay [4]; -41.4% in assay [5]; 1.7% in assay [6].

Consider `CC(Cc1ccc(O)cc1)NCC(O)c1cc(O)cc(O)c1` (stereo not given), for which the growth inhibition in assay [1] was 9.65%; in assay [2], 13.2%; in assay [3], 6.95%; in assay [4], -8.45%; in assay [5], 16.4%; in assay [6], 6.55%.

With `[Cu+2].[NH-]c1ccccc1C(=O)O.[NH-]c1ccccc1C(=O)O`, the growth inhibition in assay [1] is -34.8%; in assay [2], -21.8%; in assay [3], -13.9%; in assay [4] it was -87.7%; in assay [5] it was -27.1%; in assay [6], -52.4%.

Turning to `NS(=O)(=O)CC1CC[CH-]CC1.[Cl-].[Cl-].[Cl-].[Cl-].[Cl-].[Sb+5].c1ccncc1`, the growth inhibition in assay [1] is 11.3%; in assay [2], -14.1%; in assay [3], -10%; in assay [4] it was -12.2%; in assay [5] it was -20.4%; in assay [6], 18.1%.

On to `CCCCOP(=O)(Cc1ccccc1)Oc1ccccc1` (stereo not given), for which the growth inhibition in assay [1] is 73% (active); in assay [2] it was 32%; in assay [3], 68.8%; in assay [4], 50.4%; in assay [5], 35.3%; in assay [6], 27.6%.

For the compound `CCOP(=S)(OCC)Oc1ccc2c(c1)OC(=O)C1(Cl)C2(C)C2(Cl)C(=O)Oc3cc(OP(=S)(OCC)OCC)ccc3C12C` (stereo not given), the growth inhibition was 10.2% in assay [1]; 4.75% in assay [2]; 3.45% in assay [3]; 15.1% in assay [4]; 2.05% in assay [5]; 1.45% in assay [6].

For the compound `O=S(=O)(F)c1cc(Cl)c(O)c(S(=O)(=O)F)c1`, the growth inhibition is 10.1% in assay [1]; 6.25% in assay [2]; 5.8% in assay [3]; 3.65% in assay [4]; -2.75% in assay [5]; 10.1% in assay [6].

For the compound `O=C(Nc1cccc(Cl)c1)Oc1ccc(S(=O)(=O)F)cc1Cl`, the growth inhibition in assay [1] is 92.3% (active); in assay [2] it was 94.7% (active); in assay [3], 95.7% (active); in assay [4], 91.2% (active); in assay [5] it was 90.9% (active); in assay [6] it was 94.8% (active).

As to `[I][Ni][I].c1ccc([PH+](c2ccccc2)c2ccccc2)cc1.c1ccc([PH+](c2ccccc2)c2ccccc2)cc1`, the growth inhibition in assay [1] was 21%; in assay [2] it was 38.4%; in assay [3], 64%; in assay [4], 17.6%; in assay [5], 5.7%; in assay [6], 48.7%.

`OC12CCC[N+]1(Cc1ccccc1)CCC2` (stereo not given): the growth inhibition was 9.25% in assay [1]; -9.75% in assay [2]; -7.9% in assay [3]; 2.85% in assay [4]; -0.55% in assay [5]; -18.1% in assay [6].

`O=c1ccc(=O)[nH][nH]1.[Zn+2]`: the growth inhibition in assay [1] is -18.2%; in assay [2], 5.1%; in assay [3], -4.8%; in assay [4], -7.2%; in assay [5] it was -4%; in assay [6], -22.1%.

On to `CCOC(=O)C(Br)CBr` (stereo not given), for which the growth inhibition was 6.35% in assay [1]; -17.9% in assay [2]; 4.85% in assay [3]; -2.3% in assay [4]; -16.1% in assay [5]; 23.1% in assay [6].

Take `CS(=N)(=O)CCC(N)P(=O)(O)O` (stereo not given): the growth inhibition in assay [1] is -29.8%; in assay [2], -37.6%; in assay [3] it was 6.85%; in assay [4], 13.9%; in assay [5], -50.5%; in assay [6] it was -27.9%.
